System: ABL1-phosphorylated
Details: concentration: 1 μM, replicates: in singlicate; n = 1
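Further: KINOMEscan kinase panel screen.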

SMILES	%Inh [%]
COc1ccc(NC(=O)c2ccoc2)cc1-c1ccc(C(=O)NCC2CC2)cc1 [GW810437]	1
CC(=O)Nc1cn2nc(Oc3cccc(NC(=O)c4cccc(C(F)(F)F)c4)c3)ccc2n1	99.9
Cc1ccc(C)c(NC(=O)Nc2ccc(C)c(-c3ccc(C(=O)Nc4ccncc4)cc3)c2)c1 [GSK1398473]	0
CN(C)c1ncnc2nc[nH]c12 [SKF-31736]	27
Cc1ccc(O)cc1Nc1ccnc2cc(-c3ccc(CN4CCCCC4)o3)ccc12 [GW557777]	99.9
Cl.Cl.NCC(NC(=O)c1cc(-c2cccnc2)c(-c2ccnc3[nH]ccc23)s1)c1ccccc1 (centres unmarked) [GSK1323434]	37
CC(C)NCC(Cc1ccccc1)NC(=O)c1cc(Br)c(-c2ccnc3[nH]ccc23)s1.Cl.Cl (centres unmarked) [GSK1383281]	14
COc1cccc(NC(=O)NCCNc2ccnc(Nc3ccc(F)cc3)n2)c1 [GSK1379879]	0
Cc1cc(-c2ccnc(Nc3cccc(C#N)c3)n2)cc(C)c1O [GSK1440913]	1
Cc1ccc(O)cc1Nc1ccnc2ccc(C(C)(C)C)cc12 [GW856805]	99.6
O=C(Nc1n[nH]c2nc(-c3ccccc3)ccc12)C1CC1 [SB-708999]	41
Cl.Cl.NC(CNC(=O)c1cc(Br)c(-c2ccnc3[nH]ccc23)s1)c1ccccc1 (centres unmarked) [GSK1322949]	10
Cn1cc(-c2cnc(N)c3c(-c4ccc5c(c4)CCN5C(=O)Cc4ccccc4)csc23)cn1 [GSK2593074]	89
O=C1NC(=O)C(c2ccccc2Cl)=C1Nc1cccc(Cl)c1 [SB-342409]	9
COc1ccc(C2=C(Nc3cccc(O)c3)C(=O)NC2=O)cc1 [SB-390766]	0
CN(C)CCNS(=O)(=O)c1ccc(-c2ccnc3[nH]ccc23)cc1 [GSK977620]	0
CC(C)c1nc(-c2cccc(NS(=O)(=O)c3c(F)cccc3F)c2)c(-c2ccnc(Nc3ccc(N4CCOCC4)nc3)n2)s1.Cl [GSK1723980]	95.6
CCn1cnc2c(NCc3ccccc3)ncnc21 [SKF-96418]	9
COC(=O)Nc1nc2cc(Oc3ccc(NC(=O)Nc4cccc(SC)c4)cc3)ccc2[nH]1.Cl [GW697999]	90.1

SMILES	%Inh [%]
O=C(Nc1n[nH]c2nc(-c3cccc(O)c3)ccc12)C1CC1 [SB-711805]	88
CN(c1ccc(F)c(NC(=O)c2cccc(OC(C)(C)C#N)c2Cl)c1)c1ccc2nc(NC(=O)C3CC3)sc2n1	92.6
Cc1nn2c(=O)cc(N3CCO[C@H](C)C3)nc2n1Cc1cccc(Cl)c1Cl [GSK2373693]	0
Cl.O=C(Nc1ccc(Oc2ccc3[nH]c(NC(=O)c4ccco4)nc3c2)cc1)Nc1cc(C(F)(F)F)ccc1F [GW683134]	76
N#CC1(c2cccc(C(=O)Nc3cccc(Oc4ccc5nc(NC(=O)C6CC6)sc5n4)c3)c2)CC1	98.7
COC(=O)Nc1nc2ccc(Oc3ccc(CC(=O)Nc4cc(C(F)(F)F)ccc4F)cc3)cc2[nH]1 [GW680903]	0
O=C(Nc1n[nH]c2nc(-c3ccccc3O)ccc12)C1CC1 [SB-711880]	44
CNc1nccc(-c2ccc3c(N)n[nH]c3c2)n1 [GSK2206003]	3
O=C(Nc1n[nH]c2cc(-c3cccs3)ccc12)C1CC1 [SB-731284]	61
CC(C)(C)c1ccc(C(=O)Nc2cn3cc(-n4ccnc4)ccc3n2)cc1	21
Cc1ccc(Nc2ccnc(Nc3ccc(C)c(F)c3)n2)cc1O.Cl [GW582868]	47
Fc1cc(Cl)ccc1Nc1ccnc2cc(-c3ccc(CN4CCOCC4)o3)ccc12 [GW560109]	99.8
Nc1cccc(-c2ccc3c(N)n[nH]c3c2)c1 [GSK2193613]	37
Nc1ncnc2scc(-c3ccc(NC(=O)Cc4cc(F)ccc4F)cc3)c12.O=C(O)C(F)(F)F [SB-731254-M]	50
COc1cccc(-c2nc(-c3ccccc3)[nH]c2-c2ccncc2)c1 [SB-610250]	8
Cc1cccc(Nc2nc(NCCN)ncc2C(N)=O)c1 [GSK1292139]	28
CN1CCN(Cc2ccc(NC(=O)Nc3ccc(N(C)c4ccnc(Nc5ccc(CS(C)(=O)=O)cc5)n4)cc3)cc2)CC1.Cl [GW827654]	94.2
CN(c1ccc(NC(=O)Nc2cccc(Cl)c2)cc1)c1ccnc(N)n1.Cl [GW830707]	0

System: ABL2
Details: concentration: 1 μM, replicates: in singlicate; n = 1

SMILES	%Inh [%]
COc1ccc(NC(=O)c2ccoc2)cc1-c1ccc(C(=O)NCC2CC2)cc1 [GW810437]	5
CC(=O)Nc1cn2nc(Oc3cccc(NC(=O)c4cccc(C(F)(F)F)c4)c3)ccc2n1	99.3
Cc1ccc(C)c(NC(=O)Nc2ccc(C)c(-c3ccc(C(=O)Nc4ccncc4)cc3)c2)c1 [GSK1398473]	14
CN(C)c1ncnc2nc[nH]c12 [SKF-31736]	0
Cc1ccc(O)cc1Nc1ccnc2cc(-c3ccc(CN4CCCCC4)o3)ccc12 [GW557777]	100
Cl.Cl.NCC(NC(=O)c1cc(-c2cccnc2)c(-c2ccnc3[nH]ccc23)s1)c1ccccc1 (centres unmarked) [GSK1323434]	30
CC(C)NCC(Cc1ccccc1)NC(=O)c1cc(Br)c(-c2ccnc3[nH]ccc23)s1.Cl.Cl (centres unmarked) [GSK1383281]	5
COc1cccc(NC(=O)NCCNc2ccnc(Nc3ccc(F)cc3)n2)c1 [GSK1379879]	6
Cc1cc(-c2ccnc(Nc3cccc(C#N)c3)n2)cc(C)c1O [GSK1440913]	37
Cc1ccc(O)cc1Nc1ccnc2ccc(C(C)(C)C)cc12 [GW856805]	90.2
O=C(Nc1n[nH]c2nc(-c3ccccc3)ccc12)C1CC1 [SB-708999]	16
Cl.Cl.NC(CNC(=O)c1cc(Br)c(-c2ccnc3[nH]ccc23)s1)c1ccccc1 (centres unmarked) [GSK1322949]	25
Cn1cc(-c2cnc(N)c3c(-c4ccc5c(c4)CCN5C(=O)Cc4ccccc4)csc23)cn1 [GSK2593074]	81
O=C1NC(=O)C(c2ccccc2Cl)=C1Nc1cccc(Cl)c1 [SB-342409]	16
COc1ccc(C2=C(Nc3cccc(O)c3)C(=O)NC2=O)cc1 [SB-390766]	13
CN(C)CCNS(=O)(=O)c1ccc(-c2ccnc3[nH]ccc23)cc1 [GSK977620]	8
CC(C)c1nc(-c2cccc(NS(=O)(=O)c3c(F)cccc3F)c2)c(-c2ccnc(Nc3ccc(N4CCOCC4)nc3)n2)s1.Cl [GSK1723980]	99.4
CCn1cnc2c(NCc3ccccc3)ncnc21 [SKF-96418]	0
COC(=O)Nc1nc2cc(Oc3ccc(NC(=O)Nc4cccc(SC)c4)cc3)ccc2[nH]1.Cl [GW697999]	76

SMILES	%Inh [%]
O=C(Nc1n[nH]c2nc(-c3cccc(O)c3)ccc12)C1CC1 [SB-711805]	27
CN(c1ccc(F)c(NC(=O)c2cccc(OC(C)(C)C#N)c2Cl)c1)c1ccc2nc(NC(=O)C3CC3)sc2n1	89
Cc1nn2c(=O)cc(N3CCO[C@H](C)C3)nc2n1Cc1cccc(Cl)c1Cl [GSK2373693]	14
Cl.O=C(Nc1ccc(Oc2ccc3[nH]c(NC(=O)c4ccco4)nc3c2)cc1)Nc1cc(C(F)(F)F)ccc1F [GW683134]	97.9
N#CC1(c2cccc(C(=O)Nc3cccc(Oc4ccc5nc(NC(=O)C6CC6)sc5n4)c3)c2)CC1	95
COC(=O)Nc1nc2ccc(Oc3ccc(CC(=O)Nc4cc(C(F)(F)F)ccc4F)cc3)cc2[nH]1 [GW680903]	34
O=C(Nc1n[nH]c2nc(-c3ccccc3O)ccc12)C1CC1 [SB-711880]	55
CNc1nccc(-c2ccc3c(N)n[nH]c3c2)n1 [GSK2206003]	20
O=C(Nc1n[nH]c2cc(-c3cccs3)ccc12)C1CC1 [SB-731284]	0
CC(C)(C)c1ccc(C(=O)Nc2cn3cc(-n4ccnc4)ccc3n2)cc1	22
Cc1ccc(Nc2ccnc(Nc3ccc(C)c(F)c3)n2)cc1O.Cl [GW582868]	70
Fc1cc(Cl)ccc1Nc1ccnc2cc(-c3ccc(CN4CCOCC4)o3)ccc12 [GW560109]	96.4
Nc1cccc(-c2ccc3c(N)n[nH]c3c2)c1 [GSK2193613]	21
Nc1ncnc2scc(-c3ccc(NC(=O)Cc4cc(F)ccc4F)cc3)c12.O=C(O)C(F)(F)F [SB-731254-M]	9
COc1cccc(-c2nc(-c3ccccc3)[nH]c2-c2ccncc2)c1 [SB-610250]	27
Cc1cccc(Nc2nc(NCCN)ncc2C(N)=O)c1 [GSK1292139]	0
CN1CCN(Cc2ccc(NC(=O)Nc3ccc(N(C)c4ccnc(Nc5ccc(CS(C)(=O)=O)cc5)n4)cc3)cc2)CC1.Cl [GW827654]	81
CN(c1ccc(NC(=O)Nc2cccc(Cl)c2)cc1)c1ccnc(N)n1.Cl [GW830707]	3

Reference: publication PMC5540273 (PLoS ONE, 2017)
